Source: PubChem
E coli Lon inh: inhibits E. coli Lon protease. purified E. coli Lon protease, fluorescence polarization. inhibition, % at 7.94 µM. actives 0.42% (n = 360,000); in the data active = inhibition above about 13%, passing the limit was not always enough;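 note: 0% = enzyme with probe and DMSO and 100% = no enzyme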
Keap1-Nrf2 PPI: inhibitors of human Keap1-Nrf2 protein-protein interaction. Q14145. Keap1 Kelch-Nrf2 peptide fluorescence polarization, 1536-well. inhibition, % at 9.4 µM. actives 0.15% (n = 340,000). AID 504523; in the data active = inhibition above about 12%;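 note: human Keap1 Kelch domain with fluorescein labeled Nrf2 9mer peptide probe; 0% = neutral control wells and 100% = peptide positive control; higher means more block of Keap1 binding to Nrf2 peptide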
C-LANA FP: blocks KSHV LANA C-terminal domain binding to DNA; actives 0.078% (n = 340,000); AID 504423; MBP-C-LANA/FAM-LBS DNA binding, fluorescence polarization; inhibition, % at 9 µM;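 active = highest replicate inhibition at or above 60% at 9 µM, even if other replicates fall short; inactive = all replicates below 60% inhibition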;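 note: 0% = neutral control wells and 100% = 4 µM acridine orange control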
BCLXL inh: blocks human Bcl-xL binding to Bim BH3 peptide | inhibition, % at 10.9 µM | AID 2129 | actives 0.7% (n = 320,000) | GST-Bcl-xL / FITC-Bim BH3 peptide fluorescence polarization;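 active = inhibition above the mean of all tested compounds plus 3 SD, cutoff set per campaign, cut at about 30% in these data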;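 note: 0% = DMSO wells and 100% = unlabeled Bim-BH3 peptide competitor; inhibitors lower millipolarization by displacing the labeled peptide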
Target sequence (Q07817 whole entry, looked up): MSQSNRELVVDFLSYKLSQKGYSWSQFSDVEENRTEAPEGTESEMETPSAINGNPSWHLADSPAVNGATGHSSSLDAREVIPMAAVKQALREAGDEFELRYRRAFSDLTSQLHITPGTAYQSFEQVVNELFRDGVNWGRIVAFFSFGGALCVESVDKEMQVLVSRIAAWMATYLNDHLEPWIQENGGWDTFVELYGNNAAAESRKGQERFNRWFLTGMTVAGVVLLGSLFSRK
MCL1-BIM inh: inhibitors of human MCL1 binding to BIM-BH3 peptide; Q07820; GST-MCL1 / FITC-Bim-BH3 fluorescence polarization; actives 0.68% (n = 320,000); inhibition, % at 10.9 µM;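 active = inhibition above the mean inhibition of all tested compounds plus 3 SD, set per campaign, cut at about 40% in these data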;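 note: 0% = DMSO wells and 100% = unlabeled Bim-BH3 peptide control; higher means more loss of mP so more displacement of Bim peptide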
GLD-1 RNA inh: GLD-1-TGE RNA interaction inhibition (C. elegans); purified GLD-1 + fluorescein TGE RNA, fluorescence polarization; inhibition, % at 5.96 µM; actives 0.44% (n = 320,000); AID 2280;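 active = percent inhibition above a per-plate cutoff, the plate mean of test compounds plus 3 SD, cut at about 30% in these data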;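 note: 0% = DMSO wells with GLD-1 and probe and 100% = wells lacking GLD-1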
Target sequence (Q17339 whole entry, looked up): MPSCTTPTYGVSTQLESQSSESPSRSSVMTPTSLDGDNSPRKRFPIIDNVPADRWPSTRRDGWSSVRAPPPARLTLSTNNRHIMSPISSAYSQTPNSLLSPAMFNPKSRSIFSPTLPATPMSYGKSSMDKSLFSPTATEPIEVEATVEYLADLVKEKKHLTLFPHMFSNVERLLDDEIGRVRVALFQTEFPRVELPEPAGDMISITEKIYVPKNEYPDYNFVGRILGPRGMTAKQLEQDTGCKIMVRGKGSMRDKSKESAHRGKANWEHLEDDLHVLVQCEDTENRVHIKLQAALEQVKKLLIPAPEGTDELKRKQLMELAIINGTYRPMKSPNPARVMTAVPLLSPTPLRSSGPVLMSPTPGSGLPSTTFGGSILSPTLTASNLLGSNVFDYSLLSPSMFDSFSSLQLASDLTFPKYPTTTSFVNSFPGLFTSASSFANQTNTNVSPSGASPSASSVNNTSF
Keap1 TSA: binders of human Keap1 Kelch domain; actives 8% (n = 400); max delta Tm, degrees C; shares compounds with Keap1-Nrf2 PPI; Keap1 Kelch thermal shift, delta Tm; stronger effect = higher value; AID 651823; in the data active = max delta Tm above about 0.48 degrees C
Sypro dye melt: shifts Sypro Orange melt without protein, a false positive | delta Tm, degrees C (test concentration not listed) | 140 tested, under 10 active | shares compounds with Keap1-Nrf2 PPI | Sypro Orange dye-only thermal melt, no protein, delta Tm; top dose 26 µM | AID 651858;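 active = at highest dose tested, delta Tm positive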
Active calls of the source: *. This is a sample that favours compounds with a hit; in the whole collection about 1.3% have one here.

For O=C(COc1ccccc1)Nc1nnc(COc2ccccc2)s1 the results were E coli Lon inh -4.2, Keap1-Nrf2 PPI -0.9 and C-LANA FP -0.4.
`Cc1nnsc1C(=O)N1CCN(c2ccc(F)cc2)CC1` gave E coli Lon inh -2.1, Keap1-Nrf2 PPI 13.9*, C-LANA FP 11.2, BCLXL inh 1.8, MCL1-BIM inh 1.1, GLD-1 RNA inh 1.4 and Keap1 TSA -0.15.
For COC(=O)c1ccc(OC)c(CSc2nnc(-c3ccc(C)cc3)o2)c1 the results were E coli Lon inh 8.8, Keap1-Nrf2 PPI 1.1 and C-LANA FP -1.4.
O=[N+]([O-])c1cc(C(F)(F)F)ccc1NC1CCN(Cc2ccccc2)CC1 was read as E coli Lon inh 4.5, Keap1-Nrf2 PPI 43.2*, C-LANA FP 28.6, BCLXL inh -1.8, MCL1-BIM inh -0.7, GLD-1 RNA inh 6.0, Keap1 TSA -0.06 and Sypro dye melt -21.6.
`CCC(=O)c1cn(CC(=O)Nc2ccc(OC)cc2)c2ccccc12` gave E coli Lon inh -13.4, Keap1-Nrf2 PPI 54.6*, C-LANA FP 25.5, BCLXL inh 0.3, MCL1-BIM inh -3.0, GLD-1 RNA inh -0.4 and Keap1 TSA 0.01.
`C/C(=C\C(=O)c1ccccc1)Nc1ccc(O)cc1` gave E coli Lon inh 12.0, Keap1-Nrf2 PPI -0.7, C-LANA FP -0.4, BCLXL inh 15.9, MCL1-BIM inh 17.7 and GLD-1 RNA inh 20.5.
CCOc1ccccc1C1NC(=O)c2ccccc2O1 (stereo unspecified) was read as E coli Lon inh 5.0, Keap1-Nrf2 PPI -2.9, C-LANA FP 1.5, BCLXL inh 3.4, MCL1-BIM inh 3.9 and GLD-1 RNA inh 3.4.
O=C(c1ccccn1)N1CCCC(N2CCN(c3ccc(F)cc3)CC2)C1 (stereo unspecified) was read as E coli Lon inh -2.4, Keap1-Nrf2 PPI 0.6, C-LANA FP 0.8, BCLXL inh 2.4, MCL1-BIM inh 6.7 and GLD-1 RNA inh -6.2.
Screening NC(=O)C1CCN(C2=C(Cl)C(=O)c3ccccc3C2=O)CC1 returned E coli Lon inh -6.1, Keap1-Nrf2 PPI 14.1*, C-LANA FP -1.0, BCLXL inh 12.9, MCL1-BIM inh 9.3, GLD-1 RNA inh 9.6 and Keap1 TSA 0.14.
`CCOC(=O)C1(C)CCN1C(=O)c1ccc2ccccc2c1` (stereo unspecified) gave E coli Lon inh 3.1.
For O=C(CSc1nnnn1-c1ccc(F)cc1F)Nc1ccccc1F the results were E coli Lon inh -5.4, Keap1-Nrf2 PPI -1.5, C-LANA FP -1.5, BCLXL inh 1.8, MCL1-BIM inh 0.5 and GLD-1 RNA inh -2.1.
`CCOc1ccc(OCCCC(=O)N(CC)CC(=O)Nc2c(F)cccc2F)cc1` gave E coli Lon inh -11.0, Keap1-Nrf2 PPI 35.8*, C-LANA FP 22.8, BCLXL inh 1.2, MCL1-BIM inh 0.4, GLD-1 RNA inh 3.7, Keap1 TSA -0.15 and Sypro dye melt -26.8.
O=C(CCCCl)NC(=S)Nc1ccc(N2CCOCC2)cc1 was read as E coli Lon inh -4.4, Keap1-Nrf2 PPI 32.8*, C-LANA FP 14.6, BCLXL inh -1.1, MCL1-BIM inh 0.9, GLD-1 RNA inh -5.9, Keap1 TSA -0.14 and Sypro dye melt -22.
`O=C(NCCCNC(=O)c1ccccn1)c1ccc(Br)cc1` gave E coli Lon inh -5.6, Keap1-Nrf2 PPI -4.6, C-LANA FP -1.2, BCLXL inh 6.1, MCL1-BIM inh 4.7 and GLD-1 RNA inh -4.2.
For CCOc1ccc(NC(=O)COC(=O)CCN2C(=O)C3CC=CCC3C2=O)cc1OCC (stereo unspecified) the results were E coli Lon inh 4.3, Keap1-Nrf2 PPI 45.3*, C-LANA FP 22.0, BCLXL inh -6.0, MCL1-BIM inh -9.6, GLD-1 RNA inh 3.3 and Keap1 TSA 0.15.
O=C(CNC(=O)c1ccc(Br)o1)NNC(=O)c1ccc(Cl)cc1 was read as E coli Lon inh -2.6, Keap1-Nrf2 PPI -4.2, C-LANA FP -0.2, BCLXL inh 0.0, MCL1-BIM inh 0.9 and GLD-1 RNA inh -3.7.
Screening Cc1cscc1NC(=O)/C=C/C(=O)O returned E coli Lon inh 2.2, Keap1-Nrf2 PPI 33.3*, C-LANA FP 18.1, BCLXL inh 1.2, MCL1-BIM inh 0.3, GLD-1 RNA inh 1.6 and Keap1 TSA -0.18.
`CC1(C)O[C@@H](CC(=O)O)[C@]23CO[C@H](C(=O)[C@]4(C)C2CC[C@@]2(C)[C@H](c5ccoc5)OC(=O)C5O[C@]524)[C@@H]13` (stereo partly specified) gave E coli Lon inh -7.7, Keap1-Nrf2 PPI -7.1, C-LANA FP 2.3 and GLD-1 RNA inh 6.0.
Screening CCCCN1C(=O)/C(=C2/Sc3ccccc3N2C)S/C1=N\c1ncn[nH]1 returned E coli Lon inh -70.1, Keap1-Nrf2 PPI 41.2*, C-LANA FP 21.4, BCLXL inh -32.7, MCL1-BIM inh -39.2, GLD-1 RNA inh -41.5, Keap1 TSA -0.07 and Sypro dye melt -28.4.
For CC(OC(=O)C1COc2ccccc2O1)C(=O)c1ccccc1 (stereo unspecified) the results were E coli Lon inh -12.0.
For O=C(NCc1ccco1)c1cccc(S(=O)(=O)N2CCCC2)c1 the results were E coli Lon inh 0.2, Keap1-Nrf2 PPI -2.1 and C-LANA FP -0.3.
Screening Oc1cc(NCCN2CCOCC2)cc2cccnc12 returned E coli Lon inh 2.8, Keap1-Nrf2 PPI 17.9*, C-LANA FP 10.9, GLD-1 RNA inh 26.6 and Keap1 TSA -0.12.
Screening O=C(CCCCl)NC(=S)Nc1ccc(CN2CCOCC2)cc1 returned E coli Lon inh -7.8, Keap1-Nrf2 PPI -4.9, C-LANA FP -1.0, BCLXL inh 4.0, MCL1-BIM inh 0.7 and GLD-1 RNA inh 1.5.
Cc1ccc(C2=CC(c3cccs3)n3nnnc3N2)cc1 (stereo unspecified) was read as E coli Lon inh 3.0, Keap1-Nrf2 PPI 34.5*, C-LANA FP 33.0, BCLXL inh 5.1, MCL1-BIM inh 6.5, GLD-1 RNA inh 8.6, Keap1 TSA -0.06 and Sypro dye melt -26.
